# Calls of active or inactive are those of the source.
# How the values were obtained:
# [1] = E. coli DRC41 culture turbidity changes, primary screen, E. coli filamentation inducer project, strain DRC41, OD650, 48 h (AID 1152);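 note: E. coli MC1000 strain DRC41 lacking acrAB efflux pump and sulA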; conditions: E. coli DRC41 (acrAB sulA), higher = more signal, called active from +8 up or from −8 down
# [2] = small-molecule binders of probe aLefty1, primary screen, biochemical, small-molecule microarray, 635/667 nm fluorescence (AID 1153); conditions: higher = more signal;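 note: score merges spot fluorescence with signal-to-noise ratio from the scanned slide images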
# [3] = PSAC antagonists in infected red cells, primary screen, cell-based, P. falciparum Indochina, OD700, 1 h (AID 1154); conditions: P. falciparum Indochina infected RBC osmotic lysis, higher = more signal, called active from +8 up or from −8 down
# [4] = PSAC antagonists in infected red cells, primary screen, cell-based, P. falciparum Indochina, OD700, 2 h (AID 1155);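 note: lysis reports solute entry through the parasite surface anion channel PSAC; channel blockers reduce lysis of infected cells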; conditions: P. falciparum Indochina infected erythrocytes, osmotic lysis OD700; higher = more signal, called active from +8 up or from −8 down
# [5] = osmotic lysis modulators in infected erythrocytes, primary screen, PSAC antagonist project, cell-based, P. falciparum Indochina, OD700, 3 h (AID 1156); conditions: higher = more signal, called active from +8 up or from −8 down
# [6] = PSAC antagonists in infected red cells, primary screen, cell-based, P. falciparum Indochina, OD700, 18 h (AID 1157); conditions: P. falciparum Indochina infected erythrocytes, osmotic lysis OD700, 18 h; higher = more signal, called active from +8 up or from −8 down
# [7] = modulators of S6 phosphorylation in cells, primary screen, cell-based, A549, cytoblot, luminescence, serum-stimulated (AID 1158); conditions: A549 phospho-S6 cytoblot, 5 h, higher = more signal;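 note: serum-stimulated A549 lung adenocarcinoma cells; signal is phosphorylated S6 detected by cytoblot immunostaining with HRP secondary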
# [8] = target: NADPH oxidase 2 (Homo sapiens) (UniProt P04839); test: NOX2-dependent H2O2 signal modulators, primary screen, NOX inhibitor project, cell-based, HEK293-NOX2, PMA-stimulated, Amplex Red fluorescence (AID 1159); conditions: 45 min, higher = more signal, called active from +8 up or from −8 down; note: test concentration not given here
# [9] = target: NADPH oxidase 4 (Homo sapiens) (UniProt Q9NPH5); test: NOX4-dependent H2O2 signal modulators, primary screen, NOX inhibitor project, cell-based, HEK293-NOX4, tetracycline-induced, Amplex Red fluorescence (AID 1160); conditions: 45 min, higher = more signal, called active from +8 up or from −8 down
# [10] = target: NADPH oxidase 5 (Homo sapiens) (UniProt Q96PH1); test: NOX5-dependent H2O2 signal modulators, primary screen, NOX inhibitor project, cell-based, HEK293-NOX5, Amplex Red fluorescence (AID 1161); conditions: HEK293-NOX5, ionomycin, 45 min, higher = more signal
# [11] = A549 cell viability effects, profiling panel, calcein-AM fluorescence, 48 h, basal (AID 1162); conditions: higher = more signal; note: test concentration not given here
# [12] = adipocyte viability effects, profiling panel, cell-based, 3T3-L1 adipocytes, calcein-AM fluorescence, 48 h, basal (AID 1163); conditions: 3T3-L1 adipocytes viability, higher = more signal; note: test concentration not given here
# [13] = HepG2 cell viability effects, profiling panel, calcein-AM fluorescence, 48 h, basal (AID 1164); conditions: higher = more signal; note: test concentration not given here
# [14] = MM1S cell viability effects, profiling panel, calcein-AM fluorescence, 48 h, basal (AID 1165); conditions: higher = more signal;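 note: viability of MM1S multiple myeloma cells under basal unstimulated conditions; test concentration not given here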
# [15] = basal RPMI8226 viability, no added stimulus, profiling panel, cell-based, calcein-AM fluorescence, 48 h, PK04 Diversity Set (AID 1166); conditions: RPMI8226 myeloma viability, higher = more signal;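 note: cells grown under basal conditions without added stimulus; test concentration not given here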
# [16] = basal HepG2 mitochondrial membrane potential changes, profiling panel, cell-based, JC-1 fluorescence, 24 h, 100 nL compound (AID 1167); conditions: higher = more signal; note: test concentration not given here
# [17] = basal 3T3-L1 adipocyte mitochondrial potential changes, profiling panel, cell-based, JC-1 fluorescence, 3T3-L1 adipocytes, 24 h, 100 nL compound (AID 1168); conditions: JC-1 mitochondrial fluorescence, higher = more signal, called active from +8 up or from −8 down; note: test concentration not given here
# [18] = basal RPMI8226 mitochondrial membrane potential changes, profiling panel, cell-based, JC-1 fluorescence, 24 h, 100 nL compound (AID 1169); conditions: RPMI8226 myeloma, JC-1 mitochondrial potential fluorescence, higher = more signal; note: test concentration not given here
# [19] = basal MM1S mitochondrial membrane potential changes, profiling panel, cell-based, JC-1 fluorescence, 24 h, 100 nL compound (AID 1170); conditions: higher = more signal; note: test concentration not given here
# [20] = A549 lung cancer cell viability effects, profiling panel, resazurin fluorescence, 24 h, PK04 Diversity Set (AID 1171); conditions: higher = more signal, called active from +8 up or from −8 down; note: test concentration not given here
# Chain of NADPH oxidase 5 (Homo sapiens) (Q96PH1 whole entry, looked up): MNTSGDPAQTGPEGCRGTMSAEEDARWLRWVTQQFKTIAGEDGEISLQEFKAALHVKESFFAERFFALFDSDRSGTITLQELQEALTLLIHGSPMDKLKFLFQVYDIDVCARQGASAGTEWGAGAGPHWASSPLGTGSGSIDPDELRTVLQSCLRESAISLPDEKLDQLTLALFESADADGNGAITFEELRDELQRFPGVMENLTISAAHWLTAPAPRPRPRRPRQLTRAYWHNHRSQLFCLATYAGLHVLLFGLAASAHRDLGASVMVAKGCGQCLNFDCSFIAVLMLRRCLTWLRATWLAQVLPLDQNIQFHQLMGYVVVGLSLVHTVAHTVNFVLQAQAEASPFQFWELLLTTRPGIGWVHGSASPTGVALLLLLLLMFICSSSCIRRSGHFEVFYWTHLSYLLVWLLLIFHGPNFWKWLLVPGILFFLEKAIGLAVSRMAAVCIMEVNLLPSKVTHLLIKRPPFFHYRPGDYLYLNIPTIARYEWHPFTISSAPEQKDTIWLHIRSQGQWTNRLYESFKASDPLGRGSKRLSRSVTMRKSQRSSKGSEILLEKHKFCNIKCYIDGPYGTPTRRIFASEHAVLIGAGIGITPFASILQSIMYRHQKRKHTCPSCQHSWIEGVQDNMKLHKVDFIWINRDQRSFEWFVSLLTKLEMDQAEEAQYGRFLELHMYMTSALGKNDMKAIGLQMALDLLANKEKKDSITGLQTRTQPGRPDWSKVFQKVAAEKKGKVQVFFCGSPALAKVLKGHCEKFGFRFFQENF
# Chain of NADPH oxidase 2 (Homo sapiens) (P04839 whole entry, looked up): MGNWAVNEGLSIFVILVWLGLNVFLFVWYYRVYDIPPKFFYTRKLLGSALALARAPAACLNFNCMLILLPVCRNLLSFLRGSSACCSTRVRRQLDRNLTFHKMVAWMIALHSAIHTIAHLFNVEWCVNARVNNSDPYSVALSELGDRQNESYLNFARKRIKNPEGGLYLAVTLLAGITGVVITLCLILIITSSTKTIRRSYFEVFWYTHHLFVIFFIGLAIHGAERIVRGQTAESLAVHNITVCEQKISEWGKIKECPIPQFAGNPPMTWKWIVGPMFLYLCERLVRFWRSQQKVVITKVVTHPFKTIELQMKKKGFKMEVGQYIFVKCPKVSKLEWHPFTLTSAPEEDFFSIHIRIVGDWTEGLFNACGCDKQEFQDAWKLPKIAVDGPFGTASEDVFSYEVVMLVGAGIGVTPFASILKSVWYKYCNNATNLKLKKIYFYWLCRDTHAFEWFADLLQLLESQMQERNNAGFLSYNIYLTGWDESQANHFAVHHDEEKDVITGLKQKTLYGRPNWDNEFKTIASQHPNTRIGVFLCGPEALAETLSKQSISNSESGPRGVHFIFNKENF
# Chain of NADPH oxidase 4 (Homo sapiens) (Q9NPH5 whole entry, looked up): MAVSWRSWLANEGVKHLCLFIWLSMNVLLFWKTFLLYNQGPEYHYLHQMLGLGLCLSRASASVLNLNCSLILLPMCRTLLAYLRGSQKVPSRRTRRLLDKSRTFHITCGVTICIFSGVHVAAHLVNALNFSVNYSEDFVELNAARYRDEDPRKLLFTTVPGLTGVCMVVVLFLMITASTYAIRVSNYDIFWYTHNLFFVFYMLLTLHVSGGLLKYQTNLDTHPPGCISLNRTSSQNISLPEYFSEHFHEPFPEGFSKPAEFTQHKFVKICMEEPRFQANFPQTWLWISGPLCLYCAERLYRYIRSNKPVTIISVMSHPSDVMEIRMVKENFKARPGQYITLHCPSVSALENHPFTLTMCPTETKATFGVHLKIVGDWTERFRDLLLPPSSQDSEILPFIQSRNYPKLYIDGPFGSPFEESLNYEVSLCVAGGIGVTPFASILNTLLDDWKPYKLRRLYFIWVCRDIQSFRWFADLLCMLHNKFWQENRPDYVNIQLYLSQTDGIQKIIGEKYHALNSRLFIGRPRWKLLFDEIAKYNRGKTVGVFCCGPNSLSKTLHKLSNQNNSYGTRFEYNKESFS
Structure (SMILES),z-score [1],composite z-score [2],z-score [3],z-score [4],z-score [5],z-score [6],z-score [7],z-score [8],z-score [9],z-score [10],z-score [11],z-score [12],z-score [13],z-score [14],z-score [15],z-score [16],z-score [17],z-score [18],z-score [19],z-score [20]
CCOC(=O)C[C@H]1[C@H](OC(=O)Cc2ccc3c(c2)OCO3)[C@@H](NC(=O)c2ccccc2)c2cc(OCCCO)ccc2N1C(=O)Cc1ccc(OC)cc1,1.57 (inactive),-0.31,9.58 (active),0.828 (inactive),-0.288 (inactive),-0.129 (inactive),2.91,-0.986 (inactive),0.205 (inactive),-1.1,3.09,1.19,1.01,0.856,0.434,1.53,-0.947 (inactive),0.133,-0.851,0.0119 (inactive)
COC(=O)[C@@]1(Cc2ccccc2CN=[N+]=[N-])COC(c2ccc(OCCCO)cc2)=N1,-0.156 (inactive),0.2,23.8 (active),9.9 (active),4.61 (inactive),0.959 (inactive),0.202,-3.07 (inactive),-0.519 (inactive),-3.18,-1.19,-0.19,-0.891,-3.53,-0.691,-2.15,-0.428 (inactive),-1.01,0.515,-0.657 (inactive)
COCC(=C=CC[C@@H](O)c1ccc(OCCO)cc1)C[C@@H](O)COCc1ccccc1,1.81 (inactive),0.0299,7.41 (inactive),0.416 (inactive),0.766 (inactive),-0.756 (inactive),2.43,-1.16 (inactive),-0.479 (inactive),-2.03,0.517,0.657,0.712,0.105,0.0253,-1.77,0.914 (inactive),-0.725,-1.03,0.583 (inactive)
C=C(COC)/C(=C/C[C@H](OC(=O)c1ccncc1)c1ccc(OCCO)cc1)c1cc(C(=O)OC)ccc1OC,1.79 (inactive),0.0999,21.4 (active),2.24 (inactive),2.31 (inactive),-1.02 (inactive),0.876,-3.16 (inactive),-1.49 (inactive),-2.53,-0.313,1.7,-0.842,-1.18,-0.443,1.37,-0.4 (inactive),0.368,0.0527,1.29 (inactive)
COCCOC(=O)N1C(=O)[C@@]2(c3cc(C#CCCO)ccc31)[C@H](c1ccc(O)cc1)N1[C@H](c3ccccc3)[C@H](c3ccccc3)OC(=O)[C@H]1[C@@H]2C(=O)N1CCc2cc(OC)c(OC)cc2C1,-0.0188 (inactive),0.469,1.22 (inactive),0.141 (inactive),0.203 (inactive),0.286 (inactive),0.212,0.611 (inactive),0.522 (inactive),1.02,1.1,0.462,1.04,0.664,0.113,0.374,0.57 (inactive),-0.253,-0.602,-0.0256 (inactive)
C=CCC(OC(C)=O)[C@@H]1[C@@H](N(Cc2cccc3ccccc23)C(=O)c2ccc(-c3ccccc3)cc2)c2cc(OCCCO)ccc2N1C(=O)c1ccc2ccccc2n1 (stereo not given in full),-0.688 (inactive),0.123,0.0025 (inactive),-0.232 (inactive),-0.44 (inactive),-0.0821 (inactive),1.14,-0.0242 (inactive),1.04 (inactive),1.48,-0.421,0.587,0.589,-0.848,-0.842,1.08,-0.12 (inactive),0.61,-0.0192,0.701 (inactive)
C=CC[C@@]12N=C(c3ccc(OCCCO)cc3)O[C@@H]1c1ccccc1N(Cc1ccccc1)C2=O,1.04 (inactive),1.47,31.3 (active),28.1 (active),3.1 (inactive),2.31 (inactive),-0.0677,-0.812 (inactive),-0.091 (inactive),-1.59,-0.395,0.555,-1.48,-3.4,-4.23,0.394,2.91 (inactive),-1.25,-0.934,-1.1 (inactive)
CC(C)C[C@H]1NC(=O)[C@H](Cc2ccccc2)NC(=O)[C@@]23C(=O)N[C@@H](Cc4ccccc4)C2[C@H](C)[C@@]2(C)O[C@H]2C3/C=C/C/C=C\CNC1=O (stereo not given in full),-1 (inactive),-0.145,0.133 (inactive),-0.209 (inactive),0.0708 (inactive),-0.308 (inactive),-0.129,1.05 (inactive),0.819 (inactive),-1.37,-0.0322,0.13,-1.04,-0.356,-0.718,-1.07,0.0338 (inactive),0.478,0.704,0.395 (inactive)
COc1ccc([Si](C)(C)[C@H]2[C@H](CCn3cc([C@H](O)c4ccccc4)nn3)O[C@@]3(C(=O)N(C)c4c(Br)cc(C)cc43)[C@@H]2C)cc1,0.45 (inactive),-0.196,5.6 (inactive),1.59 (inactive),1.25 (inactive),1.11 (inactive),-0.108,0.276 (inactive),0.825 (inactive),0.37,-1.94,1.69,-4.58,-2.48,-4.31,-0.281,-0.162 (inactive),-1,0.212,-2.66 (inactive)
